From PubChem
Giardia FBPA inh – Giardia lamblia aldolase inhibition; A8B2U2; purified Giardia FBPA; Potency, µM (top dose mostly 59.6 µM), for the others: at the top dose activity, negative = inhibition, usual class: inhibitors; actives 0.71% (n = 290,000); AID 2451; further: potency means the concentration at half of the fitted maximal effect; nearly all actives have a fitted effect of over 55% in size
Target sequence (A8B2U2 whole entry, looked up): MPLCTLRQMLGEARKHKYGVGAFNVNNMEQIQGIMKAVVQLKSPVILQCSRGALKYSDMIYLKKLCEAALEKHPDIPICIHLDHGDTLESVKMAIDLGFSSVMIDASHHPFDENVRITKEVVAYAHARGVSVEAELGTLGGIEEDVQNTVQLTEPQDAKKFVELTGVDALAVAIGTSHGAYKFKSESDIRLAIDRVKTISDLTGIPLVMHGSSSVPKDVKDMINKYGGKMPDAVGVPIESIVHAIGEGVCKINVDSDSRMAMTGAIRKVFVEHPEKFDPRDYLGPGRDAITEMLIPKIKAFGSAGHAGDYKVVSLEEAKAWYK
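40 nM FBPA preincubated 10 min at RT with compound (up to 57.5 uM final), then substrate plus GAPDH/TPI/NAD/arsenate coupling and diaphorase/resazurin added. Fluorescence read after 20 min at RT, 525/598 nm.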
Pf growth 48h – P. falciparum growth inhibition at 48 hours (one generation); P. falciparum luciferase growth in erythrocytes, 48 h; Potency, µM (highest dose often 28.7 µM), for inactives: top-dose activity change, negative = inhibition, usual class: inhibitors; actives 5.9% (n = 310,000); further: potency means the concentration at half of the fitted maximal effect
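Erythrocytes infected with P. falciparum carrying an integrated firefly luciferase reporter (2% hematocrit, 0.1% parasitemia final) were exposed to compounds in RPMI 1640 with 0.5% Albumax at 37 C, 5% CO2. Growth inhibition was scored as reduced luminescence.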
Sm TGR inh – blocks Schistosoma mansoni thioredoxin glutathione reductase | Q962Y6 | purified TGR, DTNB reduction, TNB absorbance 405 nm | Potency, µM (titrated, usually from 114 µM), for the others: top-dose activity change, negative = inhibition, actives largely listed as inhibitors | actives 3% (n = 360,000); further: potency means the concentration at half of the fitted maximal effect; nearly all actives have a fitted effect of over 60% in size
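TGR 20 nM + NADPH 100 uM (dispensed conc.), cpd preinc 15 min RT; start with NADPH (500 uM addition) then DTNB (15 mM addition). Kinetic TNB absorbance, 405 nm filter. Four-parameter Hill fit across titration.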
HCMV antiviral – inhibitors of human cytomegalovirus. activity change, negative = inhibition, % at 57.5 µM. HFF cells, HCMV-luciferase reporter, 72 h; hits give low values. actives 4.5% (n = 410,000); in the data active means activity change below about -60%; inconclusive means no clear call, values can overlap the other calls; inactive means above about -39%
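Steps: HFFs plated, 16 h 37C; compounds added; HCMV-luciferase added to MOI 1 PFU/cell; 72 h 37C; OneGlo reagent, 5 min room temperature; luminescence read, normalized to controls.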
Pf growth 96h – P. falciparum growth inhibition at 96 hour, primary screen for plastid delayed-death inhibitors | P. falciparum luciferase reporter growth, 96 h | Potency, µM (top dose mostly 28.7 µM), without a hit: top-dose activity change, negative = inhibition, hits mostly inhibitors | actives 6.9% (n = 320,000) | AID 504834; further: potency means the concentration at half of the fitted maximal effect
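P. falciparum expressing integrated firefly luciferase grown in erythrocytes (2% hematocrit, 0.05% parasitemia final) with compounds for 96 hours at 37 C, 5% CO2. Growth inhibition read as loss of luminescence after adding luciferase detection reagent.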
The depositor's hits bear a star; u = inconclusive; x = no result shown; [ ] = dose if it differs, or a comment. In the library only some 14% were active in any assay of this set; here they are far more common. Unless noted, the call rests on the fitted dose curve; in most records, active means well fitted curve in the direction sought with a large enough effect; inconclusive means small, poorly fitted or top-dose-only effect, or another doubt; inactive means no such curve, though single readings can be large; an effect the other way counts as inactive or inconclusive. On the % scale 0 is the no-effect control and ±100 the full control effect.

SMILES	Giardia FBPA inh	Pf growth 48h	Sm TGR inh	HCMV antiviral	Pf growth 96h
CC1CCCCN1CCCNC(=O)c1cc(Sc2ccc(Cl)cc2)nc2ccccc12 (stereo not given)	x	x	-1%	-21	x
CCc1ccc(N2C(=O)CN(Cc3ccccc3)C2=S)cc1	-4%	u	20%	5	25%
NS(=O)(=O)c1ccc(N=Cc2c(O)n(-c3nccs3)c(=O)c3ccccc23)cc1	-8%	4.7µM*	-1%	-27	u
Cn1c2ccccc2c(=O)c2c(=O)n(Cc3ccco3)c(-c3ccc(F)cc3)nc21	1%	u	40µM*	-32	u
S=C(Nc1ccc(Oc2ccccc2)cc1)NC1CCCC1	5%	-2%	2%	-33	55%
O=C(NCc1cccnc1)C(=O)NCC1OCCCN1S(=O)(=O)c1cc(F)ccc1F (stereo not given)	x	x	x	-24	x
Oc1ccc(C[C@H]2CNCCN2CC2CCCCC2)cc1	x	u	-15%	5	u
COc1ccc2nc(Nc3nc(CSc4nnnn4-c4ccccc4)cc(=O)[nH]3)nc(C)c2c1	0%	x	-4%	-10	u
O=C(N/N=C/c1ccncc1)c1ccc(OCc2ccccc2)cc1	2%	u	2%	-62*	u
CC(C)CCn1nnnc1C(c1ccc(N(C)C)cc1)N1CCN(C(=O)c2ccco2)CC1 (stereo not given)	-3%	u	45µM*	-16	10µM*
CCCC(O)c1nc2ccccc2n1CCCOc1ccc(Cl)cc1 (stereo not given)	x	x	2%	-76*	x
COc1ccc(-c2nc3sc(CCNS(=O)(=O)c4c(C)cc(C)cc4C)c(C)n3n2)cc1	x	x	1%	-83*	x
O=C(O)CCN1C(=O)/C(=C/c2ccc(-c3nc4ccccc4s3)o2)SC1=S	-3%	11%	-32%	50	85%
COc1ccc(N(Cc2nc3ccccc3[nH]2)Cc2nnnn2-c2c(C)cccc2C)cc1	x	x	x	28	x
NC(=O)C(C(=O)/C=C/c1ccc(Cl)cc1)=C1SCCS1	3%	u	0%	-101*	8.3µM*
Cc1sc2ncnc(NCC3(N4CCOCC4)CCCCC3)c2c1C	1%	x	0%	-15	1.9µM*
O=C(N/N=C/c1c(O)ccc2ccccc12)c1ccc(CO)nc1	-5%	u	-20%	-99*	23%
CCc1cccc(NC(=O)Nc2csc3c2CCCC3)c1	x	x	6%	6	x
Cc1cc(O)c(C=O)c(O)c1C(=O)O	-1%	x	x	x	x
COc1ccccc1-c1cnn2c(NC3CCCC3)cc(C)nc12	4%	30%	12%	62	u
O=C(CNc1cc(S(=O)(=O)N2CCCC2)ccc1OCC(F)(F)F)Nc1ccc(SC(F)F)cc1	-8%	u	4%	-63*	u
CC(C)OCCCNC(=S)NNC(=O)C(c1ccccc1)c1ccccc1	3%	-10%	-5%	4	u
CCN(CC)c1nc2c(S(=O)(=O)c3ccccc3)nnn2c2ccc(Cl)cc12	x	x	1%	-76*	x
CCOC(=O)c1cc(-c2ccccc2)n(Cc2cc(CC)no2)n1	x	-4%	5%	-32	90%
Cc1ccccc1OCC(=O)O/N=C(\N)c1ccncc1	6%	u	-7%	23	45%
SMILES	Giardia FBPA inh	Pf growth 48h	Sm TGR inh	HCMV antiviral	Pf growth 96h
COc1ccc(CNC(=O)CSc2nnc3c(n2)[nH]c2ccc(OC)cc23)cc1	-19%	21%	-16%	17	6%
COC(=O)c1[nH]c2ccccc2c1NC(=O)CN1CCN(c2cccc(Cl)c2)CC1	-2%	3.3µM*	-2%	u	4%
CN(Cc1cccs1)C(=O)C1CCN(S(=O)(=O)c2ccccc2)CC1	x	u	-14%	-5	u
Cc1ccc(S(=O)(=O)N2CCN(C(=O)Cn3cnc4c3c(=O)n(C)c(=O)n4C)CC2)cc1C	x	u	-21%	-37	u
Cc1ccc(NC(=O)CSC(C)C(=O)OCc2cc(=O)oc3cc(O)ccc23)cc1 (stereo not given)	x	x	x	6	x
Cc1ccc(/C=N/N(C)C2=NS(=O)(=O)c3ccccc32)o1	0%	21%	-9%	x	u
CC(=O)N1[C@@H]2Cn3c(ccc(-c4ccccc4F)c3=O)[C@H]1[C@@H](C(=O)N1CCOCC1)[C@@H]2CO	x	x	x	-19	x
CCCc1nc(Cl)c(C#N)c2c1CCCC2	8%	24%	25µM*	-38	19%
Cc1ccc(C)n1-c1nn(S(=O)(=O)c2ccccc2)c2cccc(F)c12	0%	u	-24%	-32	u
Cc1cc(C(=O)OCC(N)=O)c(C)n1-c1ccccc1	3%	u	1%	70	2.1µM*
OC(COc1ccccc1)CN1CCOCC1 (stereo not given)	-5%	-15%	-21%	-30	12µM*
COc1ccc2c(c1)[C@@H]1[C@H](CO2)[C@H](c2ccccc2)[C@]2(C)C(=O)Nc3ccc(C)cc3C(=O)N12	x	13µM*	-6%	x	u
COc1ccccc1C(=O)N1c2ccccc2Sc2ccccc21	-18%	-40%	-1%	-73*	-22%
CCc1cccc(C)c1NC(=S)N(CCOC)C(C)c1ccco1 (stereo not given)	-2%	u	10%	-66*	10%
O=C(CSc1nnnn1-c1ccc(F)cc1)Nc1ccccc1F	-2%	24%	-3%	-4	8.3µM*
Cc1ccc(S(=O)(=O)N2CC(O)C2)cc1	x	8%	-9%	-18	0%
O=C1OC(Cc2ccccc2)(c2ccccc2)c2ccccc21 (stereo not given)	x	x	x	-25	x
COc1ccc(-c2cc3nc(-c4ccccc4)cc(N4CCN(C(=O)c5ccoc5)CC4)n3n2)cc1	x	x	x	-19	x
CCc1nccn1S(=O)(=O)c1ccc(Br)cc1Br	-19%	24%	8%	-6	0.93µM*
Cc1cc(C)n2nc(CNS(=O)(=O)c3ccccc3)nc2n1	x	x	-12%	16	x
CCCCCn1c(=N)c(S(=O)(=O)c2ccc(Cl)cc2)cc2c(=O)n3cccc(C)c3nc21	4%	1.9µM*	4%	x	12%
CN1CCN(c2ccc([N+](=O)[O-])cc2NC(=O)c2cccs2)CC1	x	-20%	3%	28	u
CC(C)(C)S(=O)(=O)N1C[C@@H]2CC/C=C\C/C=C\2[C@H]1CCO	x	x	x	-1	x
Cc1ccc(NC(=O)CN2C(=O)S/C(=C\c3ccc(C(=O)O)cc3)C2=O)cc1	-7%	9%	-7%	9	15µM*
CC(C)OC(=O)c1cccc(NC(=O)Cn2nnc3sc4c(c3c2=O)CCCC4)c1	x	x	-8%	4	x
O=C(Nc1ccc(Cl)cc1)/C(=C/c1cccc(O)c1)c1nc2ccccc2s1	-5%	9.3µM*	2%	-98*	4.1µM*
